The values that follow come from PubChem BioAssay (NCI).

SMILES strings stand for the structures. Compounds without any hit were thinned out: in the full panel of roughly 79,000, 15% have a hit. Calls of active or inactive are those of the source. Rule as the data show it: active = growth inhibition above about 70%; inactive = the rest.

One experiment can be described thus: NCI Yeast Anticancer Drug Screen. Data for the sgs1 mgt1 strain (AID 161).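 Also: 0% = growth of cultures given vehicle only.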 Conditions: S. cerevisiae sgs1 mgt1 strain, at 5.0 µM (retest, dose inferred, filed as 0.5), stronger effect = higher value. Summed up:
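Read-out: growth inhibition vs vehicle controls. Cells: mutant yeast strain deficient in DNA damage repair.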
As for `Cc1cccc(NC(=O)CCc2ccc(Cl)cc2)n1`, the growth inhibition was 2% (inactive).

For the molecule `O=C(NNc1nc(-c2ccccc2)cs1)C(F)(F)F`, the growth inhibition is 91% (active).

`COc1ccc(C(=O)C(c2ccc(OC)cc2)C2(O)C(=O)Nc3c(Cl)cc(Cl)cc32)cc1` (stereo not drawn): the growth inhibition was 8% (inactive).

Regarding `CC(=O)NNc1nc(C)c(C(=O)NNC(=O)C(=O)Nc2ccc(Cl)c([N+](=O)[O-])c2)s1`, the growth inhibition is 32% (inactive).

`COc1ccc(Cc2cncc3c(O)c(OC)ccc23)cc1O`: the growth inhibition is -13% (inactive).

Take `Nc1ccccc1N=Nc1c(S(=O)(=O)O)cc2cc(S(=O)(=O)O)cc(O)c2c1O`: the growth inhibition was -3% (inactive).

As for `CCN(CC)c1c(C(=O)/C=C/c2ccc(OC)cc2)c(-c2ccccc2)nn(C)c1=O`, the growth inhibition was 5% (inactive).

On to `O=C(O)/C=C/c1ccc(Cl)c(Cl)c1`, for which the growth inhibition was 11% (inactive).

As for `CCC12C=CCN3CC[C@@]4(c5cc([C@@]6(C(=O)OC)C[C@@H]7CN(CCc8c6[nH]c6ccccc86)C[C@](O)(CC)C7)c(OC)cc5N(C)[C@H]4[C@@](O)(C(=O)OC)[C@@H]1OC(=O)CCCCCCCCCCCN1C(=O)C=CC1=O)[C@H]32` (stereo partly drawn), the growth inhibition was 35% (inactive).

As to `Cc1cc(C)c(Cc2cc(C(C)(C)C)cc(C)c2O)cc1Cc1cc(C(C)(C)C)cc(C)c1O`, the growth inhibition is 2% (inactive).

Regarding `COC(=O)C(=O)/C=C(/O)c1ccc(OC)cc1`, the growth inhibition was -7% (inactive).

Turning to `Oc1ccc2c(c1)OCC1c3ccccc3OC21` (stereo not drawn), the growth inhibition was 28% (inactive).

Regarding `Cc1cc(N2C(=O)CCSC2=S)c([N+](=O)[O-])cc1C`, the growth inhibition is 60% (inactive).

For the molecule `CCCCCCC(C)S(=O)(=O)c1ccc(C)cc1` (stereo not drawn), the growth inhibition is 7% (inactive).

On to `S=c1sc2c(s1)SCCOCCOCCOCCS2`, for which the growth inhibition is -12% (inactive).

For the molecule `N#Cc1cn(-c2c3ccccc3nc3ccccc23)c(=O)[nH]c1=O`, the growth inhibition was 3% (inactive).

Take `O=C1C=C(c2ccccc2)O/C1=C\C(=O)c1ccc(Cl)cc1`: the growth inhibition is 54% (inactive).

As to `O=c1[nH]c2cc(Cl)ccc2nc1/C=C(\O)c1ccc(N2CCN(c3ccc(/C(O)=C/c4nc5ccc(Cl)cc5[nH]c4=O)cc3)CC2)cc1`, the growth inhibition is -3% (inactive).

`O=C1Oc2ccccc2C(=O)/C1=C/N1C(=O)/C(=C/c2ccccc2)NC1=S`: the growth inhibition is -15% (inactive).

For the molecule `CN(C)/C=C(\C(=O)c1ccccc1)n1nc(-c2ccccc2)cc1-c1ccccc1`, the growth inhibition is 11% (inactive).

For the molecule `O=C1C(=O)c2ccccc2C(O)=C1Sc1ccccc1`, the growth inhibition was 44% (inactive).

For `O=C(c1c(F)c(F)c(F)c(F)c1F)n1c(=S)n(C(=O)c2c(F)c(F)c(F)c(F)c2F)c2ccccc21`, the growth inhibition is 14% (inactive).

As to `CCCCNCCC1(c2ccccc2)C(=O)Oc2ccccc21` (stereo not drawn), the growth inhibition was -5% (inactive).

In the case of `COc1cc(/C=C/c2cc[n+](C)cc2)ccc1O`, the growth inhibition is -18% (inactive).

Take `c1ccc(-c2ccc(-c3ccc(C4=NCCN4)cc3)o2)cc1`: the growth inhibition is -1% (inactive).

As to `CCCCCCCCCCCCCCNC(=O)C[N+](C)(C)Cc1ccccc1`, the growth inhibition is 99% (active).

Consider `NC(CSSCC(N)C(=O)Nc1ccc2ccccc2c1)C(=O)Nc1ccc2ccccc2c1` (stereo not drawn), for which the growth inhibition was 54% (inactive).

Turning to `O=C(OCc1ccccc1)C(O)c1ccccc1` (stereo not drawn), the growth inhibition was -1% (inactive).

Take `CC(=O)CC1(O)C(=O)Nc2ccc(Br)cc21` (stereo not drawn): the growth inhibition was -2% (inactive).

As for `S=C(S)NCCN1CCNCC1`, the growth inhibition was 0% (inactive).

`CCCCCCCC(=O)N1CCCCC1CC` (stereo not drawn): the growth inhibition was -63% (inactive).

For `O=C1CCCC1C(=O)OC1CCCC1` (stereo not drawn), the growth inhibition is 7% (inactive).

For `CCN1CCC(O)(/C=C/c2cccc(C)c2)C(C(=O)/C=C/c2cccc(C)c2)C1` (stereo not drawn), the growth inhibition is 95% (active).

As for `O=C(SCCCc1ccccc1)c1cc([N+](=O)[O-])cc([N+](=O)[O-])c1`, the growth inhibition is 99% (active).

For the molecule `O=C1C(=O)C2CC3(CC1N2Cc1ccccc1)OCCO3`, the growth inhibition was 36% (inactive).

As to `CNc1cc(SC)nc(N)n1`, the growth inhibition was 1% (inactive).

`Clc1ccc(Cl)c(SCCCN2CCNCC2)c1`: the growth inhibition is 35% (inactive).

In the case of `CC(C)C(Cl)CC/C(CBr)=C(\Cl)CCl` (stereo not drawn), the growth inhibition was 27% (inactive).

In the case of `O=C(O)CNc1ccc2c(c1)Cc1cc(Br)ccc1-2`, the growth inhibition is 55% (inactive).

Staying with this experiment, now noted: S. cerevisiae sgs1 mgt1 strain, at 50.0 µM (retest, dose inferred, filed as 5.0), stronger effect = higher value.
`Cc1cccc(NC(=O)CCc2ccc(Cl)cc2)n1`: the growth inhibition is 13% (inactive).

For `O=C(NNc1nc(-c2ccccc2)cs1)C(F)(F)F`, the growth inhibition is 99% (active).

In the case of `COc1ccc(C(=O)C(c2ccc(OC)cc2)C2(O)C(=O)Nc3c(Cl)cc(Cl)cc32)cc1` (stereo not drawn), the growth inhibition was 8% (inactive).

Take `CC(=O)NNc1nc(C)c(C(=O)NNC(=O)C(=O)Nc2ccc(Cl)c([N+](=O)[O-])c2)s1`: the growth inhibition is 32% (inactive).

Turning to `COc1ccc(Cc2cncc3c(O)c(OC)ccc23)cc1O`, the growth inhibition is 50% (inactive).

As for `Nc1ccccc1N=Nc1c(S(=O)(=O)O)cc2cc(S(=O)(=O)O)cc(O)c2c1O`, the growth inhibition is 11% (inactive).

For `CCN(CC)c1c(C(=O)/C=C/c2ccc(OC)cc2)c(-c2ccccc2)nn(C)c1=O`, the growth inhibition is 5% (inactive).

For the molecule `O=C(O)/C=C/c1ccc(Cl)c(Cl)c1`, the growth inhibition is 59% (inactive).

For `CCC12C=CCN3CC[C@@]4(c5cc([C@@]6(C(=O)OC)C[C@@H]7CN(CCc8c6[nH]c6ccccc86)C[C@](O)(CC)C7)c(OC)cc5N(C)[C@H]4[C@@](O)(C(=O)OC)[C@@H]1OC(=O)CCCCCCCCCCCN1C(=O)C=CC1=O)[C@H]32` (stereo partly drawn), the growth inhibition is 98% (active).

Turning to `Cc1cc(C)c(Cc2cc(C(C)(C)C)cc(C)c2O)cc1Cc1cc(C(C)(C)C)cc(C)c1O`, the growth inhibition is 27% (inactive).

With `COC(=O)C(=O)/C=C(/O)c1ccc(OC)cc1`, the growth inhibition is 5% (inactive).

Turning to `Oc1ccc2c(c1)OCC1c3ccccc3OC21` (stereo not drawn), the growth inhibition was 73% (active).

Turning to `Cc1cc(N2C(=O)CCSC2=S)c([N+](=O)[O-])cc1C`, the growth inhibition is 99% (active).

For `CCCCCCC(C)S(=O)(=O)c1ccc(C)cc1` (stereo not drawn), the growth inhibition is 75% (active).

Regarding `S=c1sc2c(s1)SCCOCCOCCOCCS2`, the growth inhibition was 5% (inactive).

Turning to `N#Cc1cn(-c2c3ccccc3nc3ccccc23)c(=O)[nH]c1=O`, the growth inhibition was 30% (inactive).

Turning to `O=C1C=C(c2ccccc2)O/C1=C\C(=O)c1ccc(Cl)cc1`, the growth inhibition is 54% (inactive).

With `O=c1[nH]c2cc(Cl)ccc2nc1/C=C(\O)c1ccc(N2CCN(c3ccc(/C(O)=C/c4nc5ccc(Cl)cc5[nH]c4=O)cc3)CC2)cc1`, the growth inhibition is -12% (inactive).

Consider `O=C1Oc2ccccc2C(=O)/C1=C/N1C(=O)/C(=C/c2ccccc2)NC1=S`, for which the growth inhibition is 42% (inactive).

With `CN(C)/C=C(\C(=O)c1ccccc1)n1nc(-c2ccccc2)cc1-c1ccccc1`, the growth inhibition was 48% (inactive).

Consider `O=C1C(=O)c2ccccc2C(O)=C1Sc1ccccc1`, for which the growth inhibition was 95% (active).

Take `O=C(c1c(F)c(F)c(F)c(F)c1F)n1c(=S)n(C(=O)c2c(F)c(F)c(F)c(F)c2F)c2ccccc21`: the growth inhibition is 93% (active).

On to `CCCCNCCC1(c2ccccc2)C(=O)Oc2ccccc21` (stereo not drawn), for which the growth inhibition was 35% (inactive).

Regarding `COc1cc(/C=C/c2cc[n+](C)cc2)ccc1O`, the growth inhibition is -17% (inactive).

Consider `c1ccc(-c2ccc(-c3ccc(C4=NCCN4)cc3)o2)cc1`, for which the growth inhibition is 51% (inactive).

With `CCCCCCCCCCCCCCNC(=O)C[N+](C)(C)Cc1ccccc1`, the growth inhibition was 99% (active).

Consider `NC(CSSCC(N)C(=O)Nc1ccc2ccccc2c1)C(=O)Nc1ccc2ccccc2c1` (stereo not drawn), for which the growth inhibition is 100% (active).

With `O=C(OCc1ccccc1)C(O)c1ccccc1` (stereo not drawn), the growth inhibition was 3% (inactive).

Regarding `CC(=O)CC1(O)C(=O)Nc2ccc(Br)cc21` (stereo not drawn), the growth inhibition was 1% (inactive).

As to `S=C(S)NCCN1CCNCC1`, the growth inhibition is -16% (inactive).

For `CCCCCCCC(=O)N1CCCCC1CC` (stereo not drawn), the growth inhibition is 24% (inactive).

In the case of `O=C1CCCC1C(=O)OC1CCCC1` (stereo not drawn), the growth inhibition was 2% (inactive).

As to `CCN1CCC(O)(/C=C/c2cccc(C)c2)C(C(=O)/C=C/c2cccc(C)c2)C1` (stereo not drawn), the growth inhibition was 92% (active).

For `O=C(SCCCc1ccccc1)c1cc([N+](=O)[O-])cc([N+](=O)[O-])c1`, the growth inhibition is 94% (active).

`O=C1C(=O)C2CC3(CC1N2Cc1ccccc1)OCCO3`: the growth inhibition was 93% (active).

In the case of `CNc1cc(SC)nc(N)n1`, the growth inhibition is -9% (inactive).

As for `Clc1ccc(Cl)c(SCCCN2CCNCC2)c1`, the growth inhibition is 65% (inactive).

In the case of `CC(C)C(Cl)CC/C(CBr)=C(\Cl)CCl` (stereo not drawn), the growth inhibition was 99% (active).

For the molecule `O=C(O)CNc1ccc2c(c1)Cc1cc(Br)ccc1-2`, the growth inhibition was 98% (active).
